An excerpt weighted towards active compounds, which were near 11% of everything screened.
IMPase cell inh: qHTS Assay for Identifying the Cell-Membrane Permeable IMPase Inhibitors; Inositol monophosphatase 1 (Rattus norvegicus), P97697; CHO-M1 cells, IP1 accumulation, HTRF TR-FRET ratio; inhibition (IP1 accumulation), % at 46.1 µM; 120,000 tested, under 10 active; AID 901, 2007; active = well fitted curve in the direction sought with a large enough effect in the signal ratio, not every such curve was filed as active; inconclusive = small, poorly fitted or top-dose-only effect, or a change in a side signal; inactive = no such curve, though single readings can be large or run the other way; the % refers to the signal ratio;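 note: cells stimulated with carbachol in lithium chloride buffer; higher means more IMPase inhibition seen as more IP1 and lower FRET ratio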
Target sequence (P97697 whole entry, looked up): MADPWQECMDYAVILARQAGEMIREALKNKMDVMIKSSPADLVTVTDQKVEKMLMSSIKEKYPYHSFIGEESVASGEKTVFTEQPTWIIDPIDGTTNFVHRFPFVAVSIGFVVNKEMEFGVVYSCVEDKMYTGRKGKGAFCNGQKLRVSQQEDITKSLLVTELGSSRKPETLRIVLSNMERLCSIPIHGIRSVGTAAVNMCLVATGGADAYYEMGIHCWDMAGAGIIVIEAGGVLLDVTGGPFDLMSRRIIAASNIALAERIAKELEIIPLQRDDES
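CHO-M1, 2000 cells/well, cultured 16–30 h; cpd up to 46 uM; carbachol (50 uM solution, stimulation buffer w/ 50 mM LiCl, pH 7.4), 30 min 37C; IP-One TR-FRET, 10 min RT; Ex 320/Em 665, 620; Hill-fit AC50.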
HPGD inh: qHTS Assay for Inhibitors of HPGD (15-Hydroxyprostaglandin Dehydrogenase); 15-hydroxyprostaglandin dehydrogenase [NAD(+)] (Homo sapiens), P15428; purified HPGD, NADH fluorescence kinetic, PGE2 substrate; Potency, µM, hits mostly inhibitors; 150,000 compounds, 4.3% hits; AID 894, 2007
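20 nM HPGD preincubated 15 min at room temperature with compound in 50 mM Tris-HCl pH 8, 0.01% Tween 20. Started with 1 mM NAD+ and 30 uM prostaglandin E2; NADH fluorescence (360/450 nm) read 5 times over 30-s intervals, last minus first.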
IMPase Li cell: qHTS Assay for Identifying the Cell-Membrane Permeable IMPase Inhibitors: Potentiation with Lithium; AID 1457, 2008; CHO-M1 cells, IP1 TR-FRET (IP-One), carbachol + lithium; 210,000 compounds, 0.35% hits; Potency, µM (series often up to 59.4 µM), hits mostly inhibitors; active = well fitted inhibition curve with a large enough effect; inconclusive = small, poorly fitted or top-dose-only effect; inactive = no such curve, though single readings can be large or run the other way;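 note: IP1 builds up when IMPase is blocked and the TR-FRET signal falls; nearly all actives have a fitted effect of over 50% in size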
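Lithium-sensitised IP1 accumulation assay; M1-expressing CHO cells treated 30 min at 37C with compound. Competitive antibody detection by time-resolved FRET followed a 10 min room-temperature lysis step.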
ALDH1A1 block: qHTS Assay for Inhibitors of Aldehyde Dehydrogenase 1 (ALDH1A1); Aldehyde dehydrogenase 1A1 (Homo sapiens), P00352; Purified ALDH1A1, NADH fluorescence, propionaldehyde substrate; Potency, µM (top dose mostly 75.3 µM), usual class: inhibitors; 220,000 compounds, 7.3% hits
Target sequence (P00352 whole entry, looked up): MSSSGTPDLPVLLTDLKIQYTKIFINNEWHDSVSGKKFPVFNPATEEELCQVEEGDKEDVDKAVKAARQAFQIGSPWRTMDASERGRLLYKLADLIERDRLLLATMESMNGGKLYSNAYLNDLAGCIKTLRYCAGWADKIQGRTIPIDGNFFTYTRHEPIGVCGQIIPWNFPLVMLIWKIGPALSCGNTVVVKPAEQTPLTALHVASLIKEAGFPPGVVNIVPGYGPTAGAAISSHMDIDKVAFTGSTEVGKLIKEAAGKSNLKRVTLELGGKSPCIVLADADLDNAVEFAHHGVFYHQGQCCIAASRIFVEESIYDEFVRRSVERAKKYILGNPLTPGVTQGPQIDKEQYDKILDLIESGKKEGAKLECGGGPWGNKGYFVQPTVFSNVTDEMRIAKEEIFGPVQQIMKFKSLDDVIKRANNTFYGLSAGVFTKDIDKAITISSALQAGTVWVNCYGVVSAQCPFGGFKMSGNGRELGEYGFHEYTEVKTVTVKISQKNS
PNC inhibitor: High Content Assay for Compounds that inhibit the Assembly of the Perinucleolar Compartment. PC3M PTB-GFP, PNC prevalence imaging, 16 h; hits give low values. activity change (PNC), negative = inhibition, % at 10 µM. 140,000 compounds, 3.1% hits. AID 2417, 2010;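 active = readout at or below -70, meaning at least 70% loss of cells showing the perinucleolar compartment, a nuclear body marking cancer cells; inconclusive = readout between -30 and a set limit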
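PC3M cells stably expressing PTB-GFP, 750–1000 cells/well, treated 16 h at 37 °C with compound (23 nl of library stock), in duplicate. After paraformaldehyde fixation and Hoechst stain, imaged at 20x; PNC prevalence scored by image analysis.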
Numbers stand for hits; [ ] = dose if it differs, or a comment. Unless noted, calls come from the whole dose curve; as a rule, active = well fitted inhibition curve with a large enough effect (not every such curve was filed as active); inconclusive = small, poorly fitted or top-dose-only effect, or another doubt; inactive = no such curve, though single readings can be large or run the other way.

How did CCn1c(C(=O)NCc2cccnc2)cc2sc(Cl)cc21 do in these assays?
IMPase cell inh: inactive; HPGD inh: 16µM; IMPase Li cell: inactive; ALDH1A1 block: inactive; PNC inhibitor: inactive

What do the screens show for `Cc1cc(NCCN(C)C)n2nc(-c3cccs3)cc2n1`?
IMPase cell inh: inactive; HPGD inh: inconclusive; IMPase Li cell: inactive; ALDH1A1 block: inconclusive; PNC inhibitor: -88.7

Results for COC(=O)c1sccc1NC(=O)CN(C)NS(=O)(=O)c1ccc(Cl)cc1 ?
IMPase cell inh: inactive; HPGD inh: inactive; IMPase Li cell: inactive; ALDH1A1 block: 2.5µM; PNC inhibitor: inactive

Results for COC(=O)c1c(-c2ccccc2)csc1NC(=O)c1c(-c2ccccc2)noc1C ?
IMPase cell inh: inactive; HPGD inh: inconclusive; IMPase Li cell: inactive; ALDH1A1 block: inconclusive; PNC inhibitor: -112.5

What do the screens show for `O=C(CSc1ccc2nnc(-c3ccccn3)n2n1)NCc1ccco1`?
IMPase cell inh: inactive; HPGD inh: inactive; IMPase Li cell: inactive; ALDH1A1 block: inconclusive; PNC inhibitor: inactive

Results for COc1ccc(-c2cc(=O)c3c(O)c(OC)c(OC)c(OC)c3o2)cc1OC ?
HPGD inh: inactive; IMPase Li cell: inactive; ALDH1A1 block: 20µM

Results for O=C(Nc1cc(Cl)cc(Cl)c1)C(NCC1CCCO1)c1ccccc1 (configuration not stated) ?
IMPase cell inh: inactive; ALDH1A1 block: 4.47µM; PNC inhibitor: inactive

What do the screens show for `COCCn1c(C)cc(C(=O)COC(=O)c2n[nH]c3ccccc23)c1C`?
IMPase cell inh: inactive; HPGD inh: inactive; IMPase Li cell: inactive; ALDH1A1 block: inactive; PNC inhibitor: inconclusive

What do the screens show for `CC(C)(C)c1ccc(OCC(=O)Nc2c(C(=O)c3ccc(F)cc3)oc3ccccc23)cc1`?
IMPase cell inh: inactive

How did CC(=O)SC(C)CC(=O)NCc1ccccc1 (configuration not stated) do in these assays?
IMPase cell inh: inactive; HPGD inh: 28µM; IMPase Li cell: inactive; ALDH1A1 block: inactive; PNC inhibitor: inactive

How did O=c1c(-c2ccc(F)c(F)c2)nc2cncnc2n1Cc1ccccc1 do in these assays?
HPGD inh: inactive; IMPase Li cell: inactive; ALDH1A1 block: inactive

How did Cc1cc(C)c(S(=O)(=O)Nc2cc(Cl)c3oc4c(c3c2)C(=O)CCC4)cc1C do in these assays?
IMPase cell inh: inactive

Results for OC[C@H]1NC[C@@H](O)[C@@H](O)[C@H]1O ?
IMPase cell inh: inactive; HPGD inh: inactive; IMPase Li cell: inactive; ALDH1A1 block: inconclusive

How did CCOc1cc(C)c(C(C)C)cc1S(=O)(=O)N1CCOCC1 do in these assays?
IMPase cell inh: inactive; HPGD inh: inactive; IMPase Li cell: inactive; ALDH1A1 block: 3.55µM; PNC inhibitor: inactive

What do the screens show for `Cc1nn(C(=O)Cn2cc([N+](=O)[O-])cn2)c(C)c1Cl`?
IMPase Li cell: inactive; ALDH1A1 block: inactive

Results for CN(Cc1ccccc1NCC(=O)Nc1ccccc1C#N)C1CCCCC1 ?
IMPase Li cell: inactive; ALDH1A1 block: inactive

What do the screens show for `Cc1cc2cc(CN(C(=O)C3CC3)C3CCCC3)c3nnnn3c2cc1C`?
IMPase cell inh: inactive; HPGD inh: inactive; IMPase Li cell: inactive; ALDH1A1 block: 0.2µM; PNC inhibitor: inconclusive

How did O=[N+]([O-])c1ccc(NCCO)c(OCCO)c1 do in these assays?
HPGD inh: inactive; IMPase Li cell: inactive; ALDH1A1 block: inactive

Results for CCOC(=O)C1=C(C)NC2(O)c3ccccc3C(=O)C12O (configuration not stated) ?
IMPase cell inh: inactive; HPGD inh: inactive; IMPase Li cell: inactive; ALDH1A1 block: inconclusive; PNC inhibitor: inactive

Results for c1ccc2c(c1)OCC(c1nn3c(Cn4nnc5ccccc54)nnc3s1)O2 (configuration not stated) ?
IMPase cell inh: inactive; HPGD inh: 10µM; IMPase Li cell: inactive; ALDH1A1 block: 11µM; PNC inhibitor: inactive

How did O=S(=O)(NCc1cn2ccccc2n1)c1cc(F)ccc1F do in these assays?
IMPase cell inh: inactive; HPGD inh: inactive; IMPase Li cell: inactive; ALDH1A1 block: inactive; PNC inhibitor: -100

What do the screens show for `NC(CSS(=O)(=O)O)=N[C@@H]1C[C@H]2CC[C@@H]1C2`?
HPGD inh: inactive; IMPase Li cell: inactive; ALDH1A1 block: inactive[13.5 µM]

How did Cc1ccccc1NS(=O)(=O)c1ccc(NC(=O)CSCc2ccc(Br)cc2)cc1 do in these assays?
IMPase cell inh: inactive; HPGD inh: inactive; IMPase Li cell: inactive; ALDH1A1 block: inactive; PNC inhibitor: -99

Results for O=C1/C(=C/c2ccco2)SC(=S)N1C1CCS(=O)(=O)C1 (configuration not stated) ?
IMPase Li cell: inactive; ALDH1A1 block: 8.91µM

Results for O=C(O)/C=C/c1cn(-c2ccccc2)nc1-c1cccc([N+](=O)[O-])c1 ?
ALDH1A1 block: inactive

Results for Cc1cc(C)cc(Nc2cc(=O)n(C3CCCCC3)c(=O)[nH]2)c1 ?
IMPase cell inh: inactive; HPGD inh: inactive; IMPase Li cell: inactive; ALDH1A1 block: 0.45µM; PNC inhibitor: inactive

What do the screens show for `CCNC(=O)CCS(=O)(=O)c1ccc2ccccc2c1`?
IMPase cell inh: inactive; HPGD inh: 31.6µM; IMPase Li cell: inactive; ALDH1A1 block: inconclusive; PNC inhibitor: inactive

Results for COc1cc(SC)ccc1C(=O)NCc1ccccc1 ?
IMPase cell inh: inactive; HPGD inh: 25.1µM; IMPase Li cell: inactive; ALDH1A1 block: inconclusive; PNC inhibitor: inactive

What do the screens show for `CCOC(=O)C1CCN(c2ccc([N+](=O)[O-])cc2)CC1`?
IMPase Li cell: inactive; ALDH1A1 block: inactive

What do the screens show for `Cc1onc(-c2ccccc2Cl)c1C(=O)NC(=S)Nc1ccc(C(C)C)cc1`?
ALDH1A1 block: 20µM

What do the screens show for `O=C1c2cccc3c([N+](=O)[O-])ccc(c23)C(=O)N1c1ccccn1`?
IMPase cell inh: inconclusive; HPGD inh: 28.2µM; IMPase Li cell: inactive; ALDH1A1 block: inactive; PNC inhibitor: -104.8

How did N#Cc1ccccc1NC(=O)CNc1ccccc1N1CCCCC1 do in these assays?
IMPase cell inh: inactive; HPGD inh: inactive; IMPase Li cell: inactive; ALDH1A1 block: 31.6µM; PNC inhibitor: inactive

Results for COc1ccc(NC(=S)Nc2ncccc2C)cc1OC ?
IMPase Li cell: inactive; ALDH1A1 block: 25µM

How did O=C(NCC(c1cccs1)N1CCOCC1)c1ccccc1NS(=O)(=O)c1cc([N+](=O)[O-])ccc1Cl (configuration not stated) do in these assays?
IMPase cell inh: inactive; ALDH1A1 block: inactive; PNC inhibitor: inactive

How did CCc1nc(OCc2ccccc2)c2sc3nc4c(cc3c2n1)COC(C)(C)C4 do in these assays?
IMPase cell inh: inactive; HPGD inh: inactive; IMPase Li cell: inactive; ALDH1A1 block: 0.79µM; PNC inhibitor: inconclusive

What do the screens show for `O=C(Nc1nc(=S)ss1)c1c(F)cccc1F`?
IMPase cell inh: inactive; HPGD inh: inconclusive; IMPase Li cell: inactive; ALDH1A1 block: 22.4µM; PNC inhibitor: inactive

Bioassay records from PubChem.
